KLF5 inhibitor: suppresses KLF5 promoter-driven expression. DLD-1 KLF5 promoter-luciferase reporter, luminescence. inhibition, % at 5 µM. 290,000 compounds, 0.23% hits. AID 1700;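 active means inhibition above a per-plate limit of that plate's mean compound inhibition plus 3 SD, cut at about 60% in these data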;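 further: 0% = DMSO wells and 100% = LY294002 at 200 µM; higher means less KLF5 promoter-driven luciferase light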
Jurkat NFkB inh: lowers PMA/ionomycin-induced NF-kB signal in Jurkat cells. PMA/ionomycin-induced NF-kB luciferase reporter, luminescence. inhibition, % at 4 µM. 330,000 compounds, 0.53% hits. AID 435003; in the data active means inhibition above about 50%
aSyn 5UTR inh: 5' untranslated region of α-synuclein, MLPCN primary screen. AID 1813. alpha-synuclein 5'UTR reporter, inhibitor activity. inhibition, % (tested at 7.5 µM). 300,000 compounds, 0.82% hits; in the data active means inhibition above about 60%; inconclusive means no clear call, values can overlap the other calls;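 further: H4 neuroglioblastoma cells stably carrying SNCA 5'UTR luciferase fusion; 0% = DMSO wells and 100% = positive control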
TMEM16A act: activates or potentiates the mouse TMEM16A chloride channel; Q8BHY3; HEK293 TMEM16A/YFP-H148Q/I152L, iodide quench fluorescence; stronger effect = lower value; AID 623877; 340,000 compounds, 0.3% hits; B-score at 10 µM;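 active means fluorescence-ratio B-score plate-corrected deviation score at least 3 library SD below zero, with starting fluorescence score within 5 deviations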;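 further: channel opened by trigger with iodide after compound preincubation; score built on the fluorescence ratio of max minus min over baseline; more negative score means more quench and so TMEM16A activation or potentiation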
Target sequence (Q8BHY3 whole entry, looked up): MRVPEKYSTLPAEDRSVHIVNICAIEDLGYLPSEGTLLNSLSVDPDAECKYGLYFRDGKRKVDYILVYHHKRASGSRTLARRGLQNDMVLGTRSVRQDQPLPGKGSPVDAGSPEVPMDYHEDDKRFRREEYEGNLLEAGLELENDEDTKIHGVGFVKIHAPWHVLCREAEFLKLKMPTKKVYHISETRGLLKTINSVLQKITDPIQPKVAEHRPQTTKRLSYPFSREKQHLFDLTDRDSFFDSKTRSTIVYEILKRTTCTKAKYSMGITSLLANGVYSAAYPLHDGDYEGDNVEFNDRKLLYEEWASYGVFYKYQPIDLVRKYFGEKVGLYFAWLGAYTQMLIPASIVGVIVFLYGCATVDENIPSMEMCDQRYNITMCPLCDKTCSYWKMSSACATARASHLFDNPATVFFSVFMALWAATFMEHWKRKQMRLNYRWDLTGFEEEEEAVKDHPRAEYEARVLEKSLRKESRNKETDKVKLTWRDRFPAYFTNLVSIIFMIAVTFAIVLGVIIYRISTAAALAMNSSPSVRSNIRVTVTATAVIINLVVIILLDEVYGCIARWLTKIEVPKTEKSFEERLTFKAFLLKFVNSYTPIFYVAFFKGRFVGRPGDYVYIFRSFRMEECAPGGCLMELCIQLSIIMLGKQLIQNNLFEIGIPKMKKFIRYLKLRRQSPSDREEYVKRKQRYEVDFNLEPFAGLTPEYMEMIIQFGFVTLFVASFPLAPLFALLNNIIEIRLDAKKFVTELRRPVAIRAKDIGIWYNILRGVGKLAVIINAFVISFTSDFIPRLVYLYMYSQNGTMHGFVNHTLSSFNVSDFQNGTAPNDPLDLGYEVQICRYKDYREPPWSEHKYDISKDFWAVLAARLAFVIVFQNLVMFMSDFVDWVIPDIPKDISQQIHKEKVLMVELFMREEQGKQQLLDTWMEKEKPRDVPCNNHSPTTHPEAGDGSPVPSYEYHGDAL
ANO1 block: blocks the mouse calcium-activated chloride channel TMEM16A | HEK293 TMEM16A/YFP iodide influx fluorescence, ionomycin | normalized B-score (activity score, 25-100; higher = stronger inhibition) at 10 µM | 310,000 compounds, 1.2% hits;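 active means ratio plate-corrected score three or more library SD toward inhibition, starting fluorescence score within five deviations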;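 further: score derived from kinetic fluorescence span divided by baseline fluorescence per well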
697 NFkB inh: inhibitors of the PMA/ionomycin-induced NF-kB reporter in 697 B cells | 330,000 compounds, 0.33% hits | 697 B-cell NF-kB luciferase reporter, 16 h | AID 435022 | inhibition, % at 4 µM; in the data active means inhibition above about 35%
TMEM16A reconf: TMEM16A (mouse) chloride channel inhibition, re-confirmation | 2,300 compounds, 39% hits | inhibition, % at 10 µM | shares compounds with ANO1 block | HEK293 TMEM16A/YFP-H148Q, iodide quench fluorescence; ionomycin added to raise cell calcium;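 active means mean duplicate percent inhibition, scaled so buffer wells are 0 and the reference blocker 100, over three buffer SD above buffer mean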
TMEM16A Ca cntr: alters calcium mobilization in TMEM16A HEK293 cells, counter-screen | 2,300 compounds, 2% hits | AID 652231 | shares compounds with ANO1 block | calcium response (% of ionomycin), % at 10 µM | TMEM16A/YFP HEK293, Fluo4 calcium mobilization;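 active means duplicate-averaged calcium signal over 20% of the ionomycin maximum, relative to buffer baseline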;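 further: each well's signal is peak minus trough fluorescence divided by its pre-addition baseline; 0% = buffer wells and 100% = ionomycin wells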
Parental YFP cnt: counter-screen for TMEM16A inhibitors: effect in parental YFP-HEK293 cells; shares compounds with ANO1 block; iodide YFP quench, ionomycin; YFP ratio F(max-min)/F0 at 10 µM; 2,300 tested, under 10 active; AID 652233;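 active means yellow fluorescent protein signal ratio exceeding the buffer control mean by over 5 SD of those controls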;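 further: ratio is mean of duplicate wells from kinetic YFP trace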
ClC-1 rat inh: selectivity of TMEM16A inhibitors: inhibition of rat ClC-1 chloride channel; shares compounds with ANO1 block; CHO ClC-1-YFP, iodide influx fluorescence quench; iodide control reads 0, buffer control 100; ratio percent, % at 10 µM; 2,300 tested, under 10 active;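 active means duplicate-mean ratio percent above the mean of iodide-only control wells, which defines zero, plus 5 of their SD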;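 further: higher percent means stronger block of ClC-1 iodide influx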
An asterisk follows results filed as active; i = inactive; u = inconclusive; x = no result given. In the library only some 2.5% were active in any assay of this set; here they are far more common.

SMILES	KLF5 inhibitor	Jurkat NFkB inh	aSyn 5UTR inh	TMEM16A act	ANO1 block	697 NFkB inh	TMEM16A reconf	TMEM16A Ca cntr	Parental YFP cnt	ClC-1 rat inh
COC(=O)Nc1cc(C)nc2ccccc12	-8.0	-6.2	-16.7	i	i	-2.0	x	x	x	x
Cc1ccc(C)c(NC(=O)c2ccccc2O)c1	-85.2	-16.0	-96.3	i	25*	-24.9	36.0%*	i	-1.1	-2.0
COc1ccc(C2C(C(=O)N3CCN(c4ccccc4)CC3)c3ccccc3C(=O)N2C)cc1OC (configuration not stated)	-23.0	-4.3	9.9	i	100*	-10.6	i	i	-1.1	-30.0
O=c1cc(C(F)(F)F)[nH]c2ccc(C(F)(F)F)cc12	8.7	3.5	25.9	i	100*	-143.9	33.5%*	i	-0.948	-15.0
Cc1cc2c(cc1C)C(c1ccccc1Br)CC(=O)N2 (configuration not stated)	-52.4	17.1	17.4	i	i	3.8	x	x	x	x
CCCc1cc(=O)n2[nH]cc(-c3ccc(Cl)cc3)c2n1	-22.5	-2.8	70.9*	i	100*	-7.7	i	i	-0.927	-13.5
CCOC(=O)/C(=C\c1ccc(Cl)cc1)c1nc2sc(C)c(C)c2c(=O)[nH]1	6.0	3.8	-49.3	i	25*	-8.7	19.0%*	i	-1.02	-12.0
O=C(Oc1ccccc1)c1cccnc1Oc1ccccc1	-16.6	1.1	8.2	i	i	-7.4	x	x	x	x
Cc1ccc(NC(=O)c2nnn(-c3ccc4c(c3)OCCO4)c2N)cc1	-145.7	-108.7	-148.6	i	i	-132.5	x	x	x	x
Cc1ccc(C(=O)Nc2ccc(C)c(S(=O)(=O)Nc3ccccc3Cl)c2)s1	-4.7	6.9	8.5	i	100*	-4.4	i	i	-0.224	18.5
CC(=O)c1c(O)cc(O)c(C(C)=O)c1O	x	3.2	14.7	i	100*	-11.7	31.0%*	i	-1.1	-9.5
C=CCc1ccc(O)c(-c2ccc(O)c(CC=C)c2)c1	-31.1	8.3	-5.2	i	100*	-10.7	56.0%*	i	-0.879	-13.5
NC(=O)c1c(NC(=O)CSc2nc3c(c(C(F)(F)F)n2)CCc2ccccc2-3)sc2c1CCCC2	-35.3	1.5	20.1	i	i	19.7	x	x	x	x
O=[N+]([O-])c1ccc(Sc2nc3ccccc3o2)c([N+](=O)[O-])c1	-6.3	45.2	-16.0	i	i	-40.1	x	x	x	x
CCC1Sc2ccccc2N(CC(=O)NCCC2=CCCCC2)C1=O (configuration not stated)	-32.3	9.1	-13.4	i	i	10.7	i	i	-0.715	-2.5
Cc1nn(C)c(Nc2ccc(Br)cc2)c1Br	-21.8	21.9	4.1	i	100*	-13.6	i	i	-0.979	-25.0
Cc1cccc(C)c1NC(=O)NC1(C(=O)N2CCCC2)CCCCC1	-8.6	6.8	-12.5	i	i	8.0	x	x	x	x
N#CC1=C(N)NC(SCC(=O)Nc2ccccc2)=C(C#N)C12CCCC2	1.5	2.9	-17.8	i	i	-2.8	x	x	x	x
CC(C)C(CCNC1CCN(C)CC1)c1ccc(Cl)cc1 (configuration not stated)	-47.6	43.4	-34.9	i	i	21.9	x	x	x	x
COc1cccc2c1C(=O)C=C(C)C2=O	4.2	19.7	-18.0	i	25*	-24.1	i	24.5%*	-0.971	-8.5
O=C(CN1CCN(c2nc(-c3ccc(Cl)cc3)cs2)CC1)NCc1ccco1	-12.8	2.4	-20.7	x	25*	-28.0	i	20.0%*	-0.949	3.5
CC(C)CCN1C(=O)c2ccc(C(=O)Nc3ccccc3C(=O)O)cc2C1=O	-46.7	11.9	-4.3	i	25*	14.5	i	i	-1.14	-9.0
O=C1CC(N2CCN(c3nc4ccccc4s3)CC2)C(=O)N1Cc1cccs1 (configuration not stated)	-3.1	-4.4	10.8	i	100*	-3.5	30.0%*	i	-0.812	-3.5
N#C/C(=N\Nc1cccc(C(F)(F)F)c1)C(=O)c1ccsc1	-62.3	-14.9	-108.7	i	25*	-50.2	37.5%*	i	-1.08	-19.0
CCN(C(=O)COC(=O)c1ccccc1Oc1ccccc1)c1c(N)n(Cc2ccccc2)c(=O)[nH]c1=O	x	x	x	i	x	x	x	x	x	x
SMILES	KLF5 inhibitor	Jurkat NFkB inh	aSyn 5UTR inh	TMEM16A act	ANO1 block	697 NFkB inh	TMEM16A reconf	TMEM16A Ca cntr	Parental YFP cnt	ClC-1 rat inh
Nc1nc(-c2ccccc2)c(CCCOc2ccc(NC(=O)CBr)cc2)c(=O)[nH]1	x	x	x	i	x	x	x	x	x	x
Cc1cc2n(n1)C(c1cn(-c3ccccc3)nc1C)Nc1c(C)cccc1-2 (configuration not stated)	-23.6	-1.0	28.5	i	i	-2.1	i	i	-1.39	-5.0
CCOc1ccc(CN2CCC(n3nccc3NC(=O)CCCc3ccccc3)CC2)cc1	2.6	5.2	12.4	i	25*	-22.9	i	i	-0.976	-2.0
C=CCSC1=C(C#N)C2(CCCCC2)C(C#N)C(=O)N1 (configuration not stated)	-8.0	6.6	4.9	i	i	16.7	x	x	x	x
O=C1C(SCCO)=C(SCCO)C(=O)c2ccccc21	x	16.7	x	i	100*	-51.6	40.0%*	i	-0.911	-33.5
Cc1ccc(COc2ccccc2C(=S)N2CCCC2)cc1	-48.3	-7.3	-76.3	i	25*	-10.0	i	i	-0.941	-6.5
COc1ccccc1N1CCN(c2cc(N3CCCC3)nc(C)n2)CC1	-11.3	16.5	9.3	i	i	-37.7	x	x	x	x
COc1ccc(S(=O)(=O)Nc2cccc(-c3ccc(N4CCCCCC4)nn3)c2)c(OC)c1	-69.9	-41.0	22.1	i	i	-45.1	x	x	x	x
COc1ccc(S(=O)(=O)NCc2cccnc2)cc1NC(=O)c1ccccc1C	x	x	x	i	x	x	x	x	x	x
CC(C)C[C@H]1CN=C(Nc2ccccc2)N1CC1CCCCCC1	x	11.9	x	i	i	-7.4	x	x	x	x
OCC[C@@H]1C[C@H](O)[C@@H](O)[C@]2(CCc3ccccc3O2)O1	9.1	-7.4	13.6	i	25*	-25.4	i	i	-1.15	-3.0
CC(C)(C)C1=Nn2c(nnc2-c2ccccn2)SC1	-20.7	-9.3	14.2	i	i	-1.7	i	i	-1.22	-15.0

Compound activity as filed in PubChem.
